CYP2C9 inhib: human CYP2C9 inhibition; CYP2C9 Supersomes, luciferin-H conversion, luminescence; inhibition, % at 5 µM; actives 20% (n = 96,000); AID 777;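 active means blocking of liver enzyme CYP2C9 beyond about 50% at 5 µM, limit read from the data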
PLAP activator: activates human placental alkaline phosphatase; purified PLAP enzyme, luminescent substrate read-out; active compounds read high; activation fold at 20 µM; P05187; actives 1.2% (n = 96,000); in the data active means activation fold above about 2
CYP2C9 activ: activators of human CYP2C9. P11712. recombinant CYP2C9, luciferin-H conversion, luminescence; active compounds read high; factor 1 = untreated enzyme, 0 = blocked. activation factor at 5 µM. actives 1.4% (n = 96,000);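 active means activation factor of 2 or more for CYP2C9 at a 5 µM dose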;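 further: 0 = sulfaphenazole-blocked wells and 1 = vehicle-only wells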
CYP2C19 activ: increases human CYP2C19 enzyme activity. activation factor at 5 µM. 96,000 tested, under 10 active. recombinant CYP2C19, luciferin-H EGE luminescence; active compounds read high; 0 = fully inhibited enzyme, 1 = untreated enzyme. P33261;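 active means activation factor of at least 2 at 5 µM in the primary screen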;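 further: 0 = wells with 2.5 mM tranylcypromine and 1 = vehicle-only wells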
Target sequence (P33261 whole entry, looked up): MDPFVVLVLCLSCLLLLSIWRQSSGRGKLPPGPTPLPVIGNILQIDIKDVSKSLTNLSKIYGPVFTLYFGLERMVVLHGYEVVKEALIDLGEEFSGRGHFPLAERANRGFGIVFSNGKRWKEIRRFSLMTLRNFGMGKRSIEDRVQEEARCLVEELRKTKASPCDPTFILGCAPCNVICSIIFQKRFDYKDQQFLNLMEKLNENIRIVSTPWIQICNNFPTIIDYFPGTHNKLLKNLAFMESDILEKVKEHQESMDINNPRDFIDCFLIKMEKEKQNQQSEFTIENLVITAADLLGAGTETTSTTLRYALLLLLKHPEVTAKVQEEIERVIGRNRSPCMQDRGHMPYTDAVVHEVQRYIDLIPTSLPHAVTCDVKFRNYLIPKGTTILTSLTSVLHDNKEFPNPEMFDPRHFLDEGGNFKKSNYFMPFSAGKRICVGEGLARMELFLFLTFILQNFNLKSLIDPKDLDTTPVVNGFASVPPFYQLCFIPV
CYP2C19 inhib: inhibitors of human CYP2C19 | actives 21% (n = 96,000) | inhibition, % at 5 µM | CYP2C19 Supersomes, luciferin-H EGE luminescence, 30 min | P33261;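 active means CYP2C19 inhibition above a set limit at 5 µM in the primary screen, cut at about 50% in these data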;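 further: plate controls were negative control wells for no effect and 2.5 mM tranylcypromine positive control for full effect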
* = called active by the depositor. Rows were chosen to be rich in hits. Some 31% of all compounds tested hit in one or more screens of this group.

SMILES	CYP2C9 inhib	PLAP activator	CYP2C9 activ	CYP2C19 activ	CYP2C19 inhib
COc1ccc(C(C(=O)NC2CCCCC2)N(Cc2cccs2)C(=O)Cc2c[nH]c3ccccc23)cc1OC (stereo not given)	85*	1.1	0.1	1	-5
CCc1cc2c(SCC(=O)c3ccc(Cl)s3)ncnc2s1	82*	0.5	0.2	0.2	82*
CCOc1cccc(NCc2cc3c(C(C)(C)C)nn(-c4ccccc4)c3[nH]c2=O)c1	75*	12	0.3	0.8	23
O=C(Nc1nc(-c2cccs2)cs1)c1ccc(S(=O)(=O)N2CCCC2)cc1	57*	1.2	0.4	0.6	43
CSc1nc(-c2ccccc2)c(-c2ccccc2)[nH]1	-14	1.1	1.1	1.1	-15
COCCOC(=O)C1=C(C)NC2=C(C(=O)CC(C)(C)C2)C1c1cc2c(cc1Br)OCO2 (stereo not given)	81*	1.7	0.2	0.1	94*
CSc1nc(C)c(CCOCc2ccccc2)c(=O)[nH]1	49	1.1	0.5	0.3	69*
COC(=O)C1=C(C)Nc2nnnn2C1c1ccc(Cl)cc1Cl (stereo not given)	43	0.8	0.6	0.4	56*
NC(=O)C1CCN(c2nc(-c3ccccc3)nc3c2oc2ccccc23)CC1	14	0.8	0.9	1	4
COC(=O)CN1C(=O)C(O)(CC(=O)c2ccc(C)cc2)c2ccccc21 (stereo not given)	32	0.9	0.7	0.4	62*
CCOC(=O)N1CCC(N(C(=O)Nc2ccc(CC)cc2)C(C)CC)CC1 (stereo not given)	24	1.2	0.8	0.9	15
CN(Cc1ccccc1)c1nc(N)c([N+](=O)[O-])c(Nc2cccc(F)c2)n1	79*	0.9	0.2	0.6	38
O=C(NCc1cccs1)c1cc2c(s1)CCCC2	52*	0.7	0.5	0.4	64*
COc1ccc(OC)c(NC(=O)NCc2ccc(F)cc2)c1	28	1.1	0.7	0	99*
COc1ccc2c(=O)c3c(=O)n(Cc4ccco4)c(C4CCCCC4)nc3oc2c1	26	0.9	0.7	0.5	53*
Cc1ccc(CN(CC(=O)NCCc2ccccc2)C(=O)CCCC(=O)Nc2cc(C)on2)cc1	62*	1.3	0.4	0.4	60*
CC(C)Oc1ccc(C(=O)NCc2ccco2)cc1	12	1.1	0.9	0.3	70*
O=C(COc1ccccc1)Nc1nnc(-c2ccccc2)o1	36	1	0.6	0.9	6
CC(=O)c1cccc(S(=O)(=O)N2CCCC(c3nc(-c4ccc(C)o4)no3)C2)c1 (stereo not given)	30	1.6	0.7	0.6	38
CC1CCN(S(=O)(=O)c2ccc(S(=O)(=O)NCc3ccccc3)cc2)CC1	-4	0.8	1	1	-2
Cc1cccc(N=C(N2CCOCC2)P(=O)(N2CCOCC2)N2CCOCC2)c1	19	1.6	0.8	1	-3
N#CCCn1cc(/C=N/NC(=O)c2ccncc2)c(-c2ccccc2)n1	68*	1.7	0.3	0.5	53*
N#Cc1cc(-c2ccccc2)nnc1Sc1ccccc1	8	0.9	0.9	1.1	-13
CC(=O)Nc1ccc(S(=O)(=O)N2CCC(c3nc4ccccc4[nH]3)CC2)cc1	68*	1	0.3	0.5	48
CC(C)C1N=C2c3ccccc3N=C(SCc3cc(=O)n4cc(Cl)ccc4n3)N2C1=O (stereo not given)	55*	1.3	0.5	0.5	45
SMILES	CYP2C9 inhib	PLAP activator	CYP2C9 activ	CYP2C19 activ	CYP2C19 inhib
Cc1cc(C)nc(N(C#N)Cc2ccc(Br)cc2)n1	6	0.8	0.9	0.3	68*
O=S(=O)(c1cccc(-c2nnc(SCc3ccc(Cl)cc3)o2)c1)N1CCCCC1	87*	0.9	0.1	0.3	69*
Cc1csc2nc(CSc3nc4ccccc4o3)cn12	-15	0.9	1.2	0.8	23
Cc1ccc(NC(=S)NCc2ccccn2)cc1	69*	0.9	0.3	0.7	32
O=C1c2ccccc2CC1Sc1nnc(-c2ccncc2)o1 (stereo not given)	87*	1.1	0.1	0	96*
COc1ccc(/C=N/NC(=O)c2nc(Cl)c(Cl)c(N)c2Cl)cc1COc1ccccc1F	87*	0.9	0.1	0.4	62*
COc1ccc(-n2c(=S)[nH]c3cc(C(=O)NCCCN4CCCC4=O)ccc3c2=O)cc1	-6	1.1	1.1	1	2
c1cncc(-c2noc(-c3ccco3)n2)c1	6	1.1	0.9	0.8	24
CCCCNc1ncnc2c1cnn2-c1ccccc1	99*	1.1	0	0.1	89*
CCOc1cc(C(=O)N2CCN(c3ccccc3)CC2)cc(OCC)c1OCC	-17	1.5	1.2	0.8	16
CCOc1ccc(N(CC(=O)OC)S(=O)(=O)c2ccc(OC)c(OC)c2)cc1	55*	1.4	0.5	0.4	64*
O=C(NCCc1ccccc1F)[C@@H]1CSC2c3ccccc3C(=O)N21 (stereo not given in full)	30	1.1	0.7	0.9	14
CN(c1ccc(C(=O)N2CCCCC2)cc1)S(=O)(=O)c1ccccc1	23	1	0.8	0.9	13
COC(=O)c1c(C(=O)OC)c(C)n(Cc2cccnc2)c1C	51*	0.8	0.5	0.7	28
COc1ccc(CC(=O)c2cc(OC)c(OC)cc2CC(=O)O)cc1OC	-2	1.4	1	1	-1
COc1ccc(NC(=O)NCc2ccncc2)c(OC)c1	30	1	0.7	0.6	40
CCOc1ccc(NC(=O)CSc2nc3c(c(=O)n2C)SC(C)C3)cc1 (stereo not given)	47	1.1	0.5	0.9	11
Cc1ccc(C)c(S(=O)(=O)C(C#N)c2nc3ccccc3nc2N2CCCC2)c1 (stereo not given)	7	1.2	0.9	1	-1
Nn1c(SCC(=O)NCc2ccccc2)nnc1C1CC1	19	1.1	0.8	0.9	12
COC(=O)CSC1=C(C#N)C(c2ccccc2)CC(=O)N1 (stereo not given)	28	0.9	0.7	0.6	36
CC1(C)C(=O)Nc2ccccc2N1C(=O)CN1C(=O)c2ccccc2C1=O	11	0.9	0.9	1.1	-5
CCOc1ccc(CCNC(=O)C(O)c2ccccc2)cc1 (stereo not given)	57*	0.9	0.4	0.5	47
C=CCNC(=O)CC(=O)N/N=C/c1ccc(C(=O)OC)cc1	-5	1	1.1	1	-4
CCOC(=O)c1cnc2ccc(OCC)cc2c1N1CCN(c2ccccc2)CC1	69*	1.2	0.3	0.8	21
COc1ccc(C)c(S(=O)(=O)Nc2ccc(OCC(=O)O)cc2)c1	-17	1.1	1.2	1.1	-10
COc1ccccc1OCc1nnc(SCC(=O)Nc2ccc(C)cc2)n1C	-104	1	2*	0.5	48
CCOC(=O)CSc1nnnn1-c1cc(OC)ccc1OC	65*	1	0.4	0.3	71*
O=S(=O)(NCc1ccccc1Br)c1cccs1	-24	1	1.2	0.6	38
C=CCC1c2cccc(C(=O)OC)c2C(=O)N1c1ccccc1 (stereo not given)	12	1.1	0.9	0.6	38

High-throughput results: PubChem BioAssay, Sanford-Burnham Center for Chemical Genomics
